The subject of assay [1] is rat Monoamine Oxidase, MAO-A, Central (MAOAC), gene 29253. As to the kind of experiment: NVS_ENZ_rMAOAC: NovaScreen (NVS) Enzymatic Assay for rat Monoamine Oxidase, MAO-A, Central (MAOAC) (AID 2283243).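 Note: potency refers to inhibition seen as signal drop below DMSO baseline.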 The method, boiled down: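 Steps: rat brain protein extract dosed with test chemical (25 uM, duplicate, primary); incubated 1.5 h; radiolabelled product separated from substrate and counted. Signal loss versus DMSO scored as inhibition.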

Assay [2] concerns the target Adenosine receptor A1 (Bos taurus) (UniProt P28190). Nature of the assay: NVS_GPCR_bAdoR_NonSelective: NovaScreen (NVS) G Protein-Coupled Receptor Assay for bovine Adenosine Receptor (AdoR), Non-selective Binding (AID 2283244). An outline of the steps: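 Bovine striatal membranes, radioligand displacement binding, 1 h after dosing, filter-based scintillation counting. Screened in duplicate at 25 uM, then concentration-response up to 50 uM; loss of specific binding relative to DMSO.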

The subject of assay [3] is bovine Histamine 1 Receptor (H1), gene 281231. As to the kind of experiment: NVS_GPCR_bH1: NovaScreen (NVS) G Protein-Coupled Receptor Assay for bovine Histamine 1 Receptor (H1) (AID 2283246). On the procedure:
(§1) NVS_GPCR_bH1 is a biochemical, single-readout assay that uses extracted gene-proteins from Bovine cerebellar membranes in a tissue-based cell-free assay. Measurements were taken 1 hour after chemical dosing in a 48-well plate.NVS_GPCR_bH1 is one of one assay component(s) measured or calculated from the NVS_GPCR_bH1 assay. It is designed to make measurements of radioligand binding, a form of binding reporter, as detected with scintillation counting signals by Filter-based radiodetection technology.Data from the assay component NVS_GPCR_bH1 was analyzed into 1 assay endpoint. This assay endpoint, NVS_GPCR_bH1, was analyzed in the positive analysis fitting direction relative to DMSO as the negative control and baseline of activity. Using a type of binding reporter, loss-of-signal activity can be used to understand changes in the binding as they relate to the gene HRH1. Furthermore, this assay endpoint can be referred to as a primary readout, because the performed assay has only produced 1 assay endpoint. To generalize the intended target to other relatable targets, this assay endpoint is annotated to the gpcr intended target family, where the subfamily is rhodopsin-like receptor.
Binding assays used specific radioligands (tritiated, iodinated) with non-radioactive competitive displacement ligands in agonist or antagonist protocols (as indicated) and various reference compounds and inhibitors to titrate specific binding to receptors and transporters. Most enzyme assays (CYPs, kinases, phosphatases, proteases, HDACs) used recombinant protein and specific substrates (fluorescence mostly, some colorimetric and radioactive) and inhibitors, followed by a biochemical separation of substrate and product. All assays for the biochemical HTS were initially run in duplicate at a single concentration (10 uM for CYP450 assays and 25 uM for all others). […]

For assay [4], the system named is guinea pig Leukotriene B4 Receptor (LTB4), gene 100379538. Nature of the assay: NVS_GPCR_gLTB4: NovaScreen (NVS) G Protein-Coupled Receptor Assay for guinea pig Leukotriene B4 Receptor (LTB4) (AID 2283247). The method, boiled down:
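Radioligand displacement on guinea pig spleen membranes, filter-based scintillation counting 2 h after dosing. Primary duplicate single point at 25 uM; hits over threshold (e.g. 30% inhibition) run in concentration-response up to 50 uM, DMSO baseline.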

The target of assay [5] is guinea pig Opioid, Kappa 1 Receptor (OpiateK), OPRK1 (gene 100135587) (UniProt P41144). Nature of the assay: NVS_GPCR_gOpiateK: NovaScreen (NVS) G Protein-Coupled Receptor Assay for guinea pig Opioid, Kappa 1 Receptor (OpiateK) (AID 2283252).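 Note: radioligand displacement from kappa opioid receptor in guinea pig cerebellar membranes; active means reduced radioligand binding relative to DMSO.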 On the procedure: as §1, with “NVS_GPCR_gOpiateK” for “NVS_GPCR_bH1”, “Guinea pig” for “Bovine”, “2 hours” for “1 hour”, “plate.NVS_GPCR_gOpiateK” for “plate.NVS_GPCR_bH1”, “NVS_GPCR_gOpiateK,” for “NVS_GPCR_bH1,”, “Oprk1.” for “HRH1.”
(§2) Binding assays used specific radioligands (tritiated, iodinated) with non-radioactive competitive displacement ligands in agonist or antagonist protocols (as indicated) and various reference compounds and inhibitors to titrate specific binding to receptors and transporters. Most enzyme assays (CYPs, kinases, phosphatases, proteases, HDACs) used recombinant protein and specific substrates (fluorescence mostly, some colorimetric and radioactive) and inhibitors, followed by a biochemical separation of substrate and product. All assays for the biochemical HTS were initially run in duplicate at a single concentration (10 uM for CYP450 assays and 25 uM for all others). […] Each assay was run with positive and negative controls, and concurrent controls on every plate. The follow-up (secondary) screen tested active chemical-pairs in concentration series, as well as a few additional assays not tested in the primary screen, some selected negative inactives, and several cases re-run in the concentration series for confirmatory purposes.

The target of assay [6] is human Serotonin, 5-Hydroxytryptamine Receptor 2A (5HT2A), HTR2A (gene 3356) (UniProt P28223). As to the kind of experiment: NVS_GPCR_h5HT2A: NovaScreen (NVS) G Protein-Coupled Receptor Assay for human Serotonin, 5-Hydroxytryptamine Receptor 2A (5HT2A) (AID 2283249). On the procedure: as §1, with “NVS_GPCR_h5HT2A” for “NVS_GPCR_bH1”, “Human cortex” for “Bovine cerebellar membranes”, “1.5 hours” for “1 hour”, “plate.NVS_GPCR_h5HT2A” for “plate.NVS_GPCR_bH1”, “NVS_GPCR_h5HT2A,” for “NVS_GPCR_bH1,”, “HTR2A.” for “HRH1.”
as §2

Assay [7] is described as follows: NVS_GPCR_bNPY_NonSelective: NovaScreen (NVS) G Protein-Coupled Receptor Assay for bovine Neuropeptide Y (NPY) Receptor, Non-selective Binding (AID 2283245). The method, boiled down:
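Bovine hippocampal membranes incubated 1 hour with radioligand and test chemical. Bound ligand measured by filter-based scintillation counting. Single-concentration screen at 25 uM in duplicate, then concentration-response up to 50 uM.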

In assay [8] the target is guinea pig Leukotriene D4 Receptor (LTD4), CYSLTR1 (gene 100135514) (UniProt Q2NNR5). Nature of the assay: NVS_GPCR_gLTD4: NovaScreen (NVS) G Protein-Coupled Receptor Assay for guinea pig Leukotriene D4 Receptor (LTD4) (AID 2283248). The method, boiled down: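 Radioligand displacement on guinea pig lung membranes, 1 h incubation, filtration and scintillation counting; DMSO as negative control. Duplicate 25 uM primary screen, then singleton concentration-response up to 50 uM.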

For assay [9], the system named is guinea pig Muscarinic, Peripheral (Mperiperal) Receptor, Non-selective Binding, gene 100379235. Nature of the assay: NVS_GPCR_gMPeripheral_NonSelective: NovaScreen (NVS) G Protein-Coupled Receptor Assay for guinea pig Muscarinic, Peripheral (Mperiperal) Receptor, Non-selective Binding (AID 2283250). An outline of the steps:
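Guinea pig bladder membranes, radioligand binding read 1 h after dosing by filter scintillation counting; loss of signal vs DMSO. Primary duplicate screen at 25 uM, then concentration-response up to 50 uM.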

Assay [10] concerns the target human Serotonin, 5-Hydroxytryptamine Receptor 5A (5HT5A), HTR5A (gene 3361) (UniProt P47898). As to the kind of experiment: NVS_GPCR_h5HT5A: NovaScreen (NVS) G Protein-Coupled Receptor Assay for human Serotonin, 5-Hydroxytryptamine Receptor 5A (5HT5A) (AID 2283251). An outline of the steps:
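Cell-free radioligand displacement binding on HEK293-derived membrane protein, 1 h incubation, filter-based scintillation counting. Primary screen in duplicate at 25 uM, actives followed in concentration series; loss of signal fitted versus DMSO.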

Inconclusive results are not listed. Activity calls are given as the source filed them. Rule for the calls: active = hit-call score of the fitted dose curve at least 0.9, where 1 is the maximum; inconclusive = response in the unintended direction; inactive = score below 0.9.

human Serotonin, 5-Hydroxytryptamine Receptor 2A (5HT2A), HTR2A (gene 3356), sequence (P28223 whole entry, looked up): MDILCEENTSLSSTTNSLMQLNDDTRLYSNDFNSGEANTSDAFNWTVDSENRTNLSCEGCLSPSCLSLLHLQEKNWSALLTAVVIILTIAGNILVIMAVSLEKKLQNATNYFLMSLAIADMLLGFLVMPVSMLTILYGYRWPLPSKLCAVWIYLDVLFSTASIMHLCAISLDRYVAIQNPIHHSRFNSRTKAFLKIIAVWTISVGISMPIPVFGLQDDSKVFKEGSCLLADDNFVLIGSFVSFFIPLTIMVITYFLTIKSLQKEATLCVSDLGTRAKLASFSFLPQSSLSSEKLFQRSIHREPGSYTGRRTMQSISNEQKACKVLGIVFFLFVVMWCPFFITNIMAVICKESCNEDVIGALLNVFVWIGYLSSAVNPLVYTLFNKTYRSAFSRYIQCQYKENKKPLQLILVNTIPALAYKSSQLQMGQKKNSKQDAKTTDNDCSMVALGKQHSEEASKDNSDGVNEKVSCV
guinea pig Opioid, Kappa 1 Receptor (OpiateK), OPRK1 (gene 100135587), sequence (P41144 whole entry, looked up): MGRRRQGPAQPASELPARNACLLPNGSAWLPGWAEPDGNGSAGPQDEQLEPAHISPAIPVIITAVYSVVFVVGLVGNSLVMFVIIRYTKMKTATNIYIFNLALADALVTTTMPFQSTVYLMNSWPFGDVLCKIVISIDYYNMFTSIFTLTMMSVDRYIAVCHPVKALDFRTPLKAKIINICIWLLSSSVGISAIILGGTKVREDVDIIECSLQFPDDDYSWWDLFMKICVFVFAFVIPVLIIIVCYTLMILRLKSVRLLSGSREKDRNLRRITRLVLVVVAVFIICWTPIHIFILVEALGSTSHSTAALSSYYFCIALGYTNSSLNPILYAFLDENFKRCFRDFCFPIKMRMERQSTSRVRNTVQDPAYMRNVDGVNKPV
Adenosine receptor A1 (Bos taurus), sequence (P28190 whole entry, looked up): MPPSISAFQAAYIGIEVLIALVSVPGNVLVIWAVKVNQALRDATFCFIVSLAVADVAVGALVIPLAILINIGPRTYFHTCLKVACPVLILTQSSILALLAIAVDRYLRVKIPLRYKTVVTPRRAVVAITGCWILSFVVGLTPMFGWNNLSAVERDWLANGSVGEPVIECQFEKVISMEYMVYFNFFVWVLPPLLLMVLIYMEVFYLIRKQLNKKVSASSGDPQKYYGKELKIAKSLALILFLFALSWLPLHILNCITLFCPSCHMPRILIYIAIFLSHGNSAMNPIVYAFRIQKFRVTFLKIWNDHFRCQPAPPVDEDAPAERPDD
human Serotonin, 5-Hydroxytryptamine Receptor 5A (5HT5A), HTR5A (gene 3361), sequence (P47898 whole entry, looked up): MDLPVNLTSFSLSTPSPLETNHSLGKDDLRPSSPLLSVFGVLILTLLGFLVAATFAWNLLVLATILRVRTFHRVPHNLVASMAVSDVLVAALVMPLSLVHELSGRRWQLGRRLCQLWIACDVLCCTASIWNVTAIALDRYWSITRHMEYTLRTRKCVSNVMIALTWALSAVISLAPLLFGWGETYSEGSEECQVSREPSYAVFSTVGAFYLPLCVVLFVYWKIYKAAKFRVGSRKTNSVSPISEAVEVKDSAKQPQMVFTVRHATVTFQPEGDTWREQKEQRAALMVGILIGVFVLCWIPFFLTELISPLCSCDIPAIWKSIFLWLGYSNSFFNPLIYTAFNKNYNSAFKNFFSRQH
guinea pig Leukotriene D4 Receptor (LTD4), CYSLTR1 (gene 100135514), sequence (Q2NNR5 whole entry, looked up): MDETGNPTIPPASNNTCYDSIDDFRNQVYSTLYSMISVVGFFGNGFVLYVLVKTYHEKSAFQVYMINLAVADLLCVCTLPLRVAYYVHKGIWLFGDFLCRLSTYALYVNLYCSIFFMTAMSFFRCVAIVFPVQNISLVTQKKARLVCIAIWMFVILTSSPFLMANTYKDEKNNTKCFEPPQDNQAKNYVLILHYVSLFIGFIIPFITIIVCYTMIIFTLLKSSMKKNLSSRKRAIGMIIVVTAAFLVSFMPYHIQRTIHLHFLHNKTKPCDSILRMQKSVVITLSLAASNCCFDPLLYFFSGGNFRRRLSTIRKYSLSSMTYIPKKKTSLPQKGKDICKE

Regarding `CN(C)c1ccc(C(=O)c2ccc(N(C)C)cc2)cc1`, the AC50 (usually the concentration giving half of the maximal activity seen) in assay [1] was 5.33 µM (active). Still for that read-out and setting: in the case of `Nc1ccc(Oc2ccc(N)cc2)cc1` it was 11.3 µM (active).

`Nc1ccc(N=Nc2ccccc2)cc1`: the AC50 in assay [1] is 10.6 µM (active); in assay [2] it was 25 µM (active). Take `Nc1ccc([N+](=O)[O-])cc1`: in assay [1], the AC50 was 36.3 µM (active). As for `C[C@]12C=CC3=C4CCC(=O)C=C4CC[C@H]3[C@@H]1CC[C@@H]2O`, in [3], the compound was classed as inactive. Further, the AC50 in assay [4] is 2.88 µM (active). In the case of `Nc1ccc(Cc2ccc(N)cc2)cc1`, in [4], the AC50 was 2.83 µM (active). `CC(C)N(Cc1ccccc1)C(=O)C(C)(C)C`: the AC50 in assay [5] was 15.7 µM (active). `CC(C)(C)C(O)(CCc1ccc(Cl)cc1)Cn1cncn1` (stereo unspecified): the result in assay [6] was inactive. As for `CS(=O)(=O)NC(=O)c1cc(Oc2ccc(C(F)(F)F)cc2Cl)ccc1[N+](=O)[O-]`, the compound was called inactive in assay [2]. Regarding `Cc1cc(N=Nc2ccccc2C)ccc1N`, in [3], the outcome was inactive. As for `O=[N+]([O-])C(Br)(CO)CO`, the AC50 was 16.5 µM (active) in assay [2] and 25 µM (active) in assay [5]. Moreover, the result in [6] was inactive. `CCC[CH2][Sn]([Cl])([CH2]CCC)[CH2]CCC`: the AC50 in assay [7] was 3.07 µM (active); in assay [4] it was 15.8 µM (active); in assay [8], 1.86 µM (active); in [6] it was 32.6 µM (active); in [9] it was 9.81 µM (active); in assay [10], 2.07 µM (active). The AC50 in [5] was 14.5 µM (active).

With `Nc1ccc(Cl)cc1N`, the compound was called inactive in assay [1] and in assay [2]. Regarding `CCCCCCCCn1sccc1=O`, in [7], the call was inactive. For the same compound, the AC50 in assay [10] was 26 µM (active); in assay [5], 18.2 µM (active). In the case of `COP(=S)(OC)SCN1C(=O)c2ccccc2C1=O`, the call in assay [6] was inactive. On to `CCCSC(=O)N(CCC)CCC`, for which the call in assay [5] was inactive. With `Oc1ccc2ccc3cccc4ccc1c2c34`, the AC50 in assay [1] is 0.255 µM (active). Turning to `O=C(Nc1ccccc1)c1ccccc1I`, the call in assay [7] was inactive.

The record behind these values is PubChem BioAssay (EPA / NIEHS).
